Measured values taken from PubChem BioAssay (NCATS).
Unmarked numbers belong to inactive results. Inconclusive results are not listed. Calls of active or inactive are those of the source. Unless noted, calls come from the whole dose curve; as a rule, active = well fitted curve in the direction sought with a large enough effect; inconclusive = small, poorly fitted or top-dose-only effect, or another doubt; inactive = no such curve, though single readings can be large; an effect the other way counts as inactive or inconclusive.

Legend:
[1] = biological target: Lysosomal acid glucosylceramidase (Homo sapiens) (UniProt P04062); test: Glucocerebrosidase-p2 (AID 348; in the data active = potency below about 10 µM; note: potency is the fitted concentration of half-maximal effect); details: purified GBA, blue fluorogenic substrate, 40 min
Outline: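 Normal human glucocerebrosidase (0.2 nM) with blue fluorogenic substrate (80 uM final) in citrate/phosphate pH 5.9 with 10mM sodium taurocholate, 0.01% tween-20; 40 min RT, NaOH/glycine stop; fluorescence Ex 365/Em 440; AC50 from a titration from 0.6 nM upwards.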

[2] = AP1 Signaling Pathway (AID 357; active = well fitted curve in either direction with a large enough effect, not every such curve was filed as active;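 note: ME-180 reporter cells stimulated with EGF at its EC50 level; % is set by controls: 0 for no effect and ±100 for the full control effect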); details: ME-180 AP-1-bla reporter, EGF-induced, beta-lactamase ratio, 5 h; at 7.69 µM (top of the series) unless noted
Outline: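 In this screen, ME-180 cells in Opti-MEM with 0.5% dialyzed FBS received EC50 EGF and compound titrations for 5 h. AP-1 reporter beta-lactamase was detected via CCF4 ratio, giving AC50 for positive and negative modulators.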

[3] = biological target: Cytochrome P450 1A2 (Homo sapiens) (UniProt P05177); test: p450-cyp1a2 (AID 410; calls by dose curve; note: potency is the fitted concentration of half-maximal effect); details: recombinant CYP1A2, luciferin-ME demethylation, luminescence; series mostly up to 57 µM
Outline: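 20nM CYP1A2, 100uM Luciferin-ME (=Km), 100mM KPO4; cpd 10 min RT; +NADPH regen, 60 min RT; stop/detect 20 min; luminescence. Normalized to furafylline 57 uM = full inhibition.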

[4] = NFAT Signaling Pathway (AID 444; active = well fitted curve in either direction with a large enough effect, not every such curve was filed as active;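 note: carbachol stimulus at about its EC50 of 1 µM final; % is set by controls: 0 for no effect and ±100 for the full control effect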); details: Jurkat NFAT-bla M1, carbachol, beta-lactamase ratio, 5 h; at 7.69 µM (top of the series) unless noted
Outline: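 Jurkat cells carrying an NFAT-driven β-lactamase reporter and co-transfected muscarinic M1 receptor were treated with compound plus carbachol (1 uM final, an EC50 level) for 5 h at 37 °C. CCF4 loading followed for 1 h at RT; 460/530 nm ratio gave %activity.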

[5] = biological target: Glucocorticoid receptor (Homo sapiens) (UniProt P04150); test: GR-GFP Redistribution (AID 450;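 active = compounds whose dose series gives a full or clear partial fitted curve of increased nuclear translocation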; note: potency is the fitted concentration of half-maximal effect); details: U2OS GR-GFP nuclear translocation, laser cytometry, 2 h
[6] = biological target: Glucocorticoid receptor (Homo sapiens) (UniProt P04150); test: GR-EFC Redistribution (AID 451; calls by dose curve; note: potency is the fitted concentration of half-maximal effect); details: CHO-K1 GR-EFC translocation, beta-gal luminescence, 2 h
Outline: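 CHO-K1 cells stably expressing nuclear-localized β-gal enzyme acceptor and GR fused C-terminally to the enzyme donor fragment; ligand-driven nuclear translocation restores β-gal by complementation. Compounds titrated up to 46 uM final, 2 h at 37 °C; luminescence read.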

[7] = biological target: Mitogen-activated protein kinase 10 (Mus musculus) (UniProt Q61831); test: JNK3 AlphaScreen Assay (AID 530; active = well fitted curve in either direction with a large enough effect, not every such curve was filed as active;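 note: kinase came from lysate of stimulated human HepG2 cells; signal reports phosphorylation of biotinylated GST-cJun 1-79 at Ser73 with 10 µM ATP; % is set by controls: 0 for no effect and ±100 for the full control effect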); details: JNK3 lysate, c-Jun phosphorylation; series mostly up to 57.1 µM
Outline: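 Biotinylated GST-cJun(1-79) served as substrate for JNK3 in HepG2 lysates stimulated with IL-1beta and TNF-alpha. ATP was 10 uM final, pH 7.6. Ser73 phosphorylation was quantified by AlphaScreen (680 nm excitation).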

[8] = biological target: Dual specificity protein kinase CLK4 (Homo sapiens) (UniProt Q9HAZ1); test: qHTS Assay for Inhibitors of CDC-like Kinase 4 (ADP-FP Assay) (AID 1795); details: Transcreener ADP fluorescence polarization; series mostly up to 50 µM; note: nearly all actives have a fitted effect of over 60% in size; note: potency is the fitted concentration of half-maximal effect
Outline: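 Recombinant human Clk4 (6.25 nM) phosphorylated RS repeat peptide (100 uM) with 1 uM ATP in Tris pH 7.5/MgCl2/EGTA/DTT/Triton buffer for one hour. ADP was quantified by Transcreener competitive fluorescence polarization against an ADP calibration curve.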

[9] = Primary qHTS for small molecule stabilizers of the endoplasmic reticulum resident proteome: Secreted ER Calcium Modulated Protein (SERCaMP) assay (AID 1508630); details: SH-SY5Y GLuc-SERCaMP (Gaussia luciferase released on ER calcium loss) secretion, thapsigargin, luminescence; series mostly up to 38.4 µM; note: % is set by controls: 0 for no effect and ±100 for the full control effect
Outline: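 The SH-SY5Y reporter protocol was run at 3 concentrations up to 38.3 uM (primary) or 11 concentrations (follow-up): 16 h compound, 100 nM thapsigargin for 4 h, then extracellular luciferase luminescence.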

[10] = Stat Signaling Pathway (AID 446; active = well fitted curve in either direction with a large enough effect, not every such curve was filed as active); details: ME-180 SIE beta-lactamase reporter, IL-6 stimulated, 5 h; at 7.69 µM (top of the series) unless noted
Outline: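 Overnight-plated ME-180 cells bearing a STAT Inducible Element beta-lactamase reporter; 5 h co-exposure to compound and 40 pM IL-6; values normalized to 300 pM IL-6 and 125 nM JAK inhibitor controls.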

[11] = biological target: 3',5'-cyclic-AMP phosphodiesterase 4B (Homo sapiens) (UniProt Q07343); test: qHTS Assay for Inhibitors of PDE-IV (AID 607; active = well fitted activation curve with a large enough effect in the main read-out, with a control signal flat, not every such curve was filed as active; note: potency is the fitted concentration of half-maximal effect); details: HEK293 ACTOne CNG channel cells, membrane potential fluorescence; series mostly up to 22.9 µM
Outline: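 Live HEK293 cells with a modified cyclic nucleotide-gated (CNG) channel report intracellular cAMP via membrane-potential dye fluorescence (ex 535/em 590 nm). Endogenous PDE-IV was targeted. Compounds were tested at up to 22.9 uM final; RO 20-1724 100 uM served as control.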

[12] = biological target: Ubiquitin carboxyl-terminal hydrolase 1 (Homo sapiens) (UniProt O94782); test: Inhibitors of USP1/UAF1: Pilot qHTS (AID 504865); details: purified USP1/UAF1, Ub-rhodamine cleavage fluorescence; series mostly up to 54.9 µM;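 note: rhodamine fluorescence freed from ubiquitin-rhodamine substrate followed over time; top concentration of the series differs between compounds; % is set by controls: 0 for no effect and ±100 for the full control effect; nearly all actives have a fitted effect of over 35% in size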
Outline: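 USP1/UAF1 complex (1nM) preincubated with compound 15 min at room temperature, then Ub-Rho substrate (150nM final) added. Fluorescence read kinetically at 480/540 nm, 6 reads every 60 seconds. Buffer: 50mM HEPES pH 7.8, 0.5mM EDTA, 0.1 mg/ml BSA, 1mM TCEP, 0.01% Tween-20.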

[13] = biological target: Cytochrome P450 3A4 (Homo sapiens) (UniProt P08684); test: qHTS Assay for Activators of Cytochrome P450 3A4 (AID 885); details: recombinant CYP3A4, Luciferin-PPXE luminescence, 60 min; series mostly up to 57.1 µM; note: nearly all actives have a fitted effect of over 65% in size
Outline: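 Using 20nM recombinant human CYP3A4 in potassium phosphate (200mM), substrate Luciferin-PPXE at 25uM, luminescent luciferin detection followed a 60-min RT NADPH reaction; data scaled to 57 uM ketoconazole.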

[14] = biological target: Cytochrome P450 2C19 (Homo sapiens) (UniProt P33261); test: qHTS Assay for Inhibitors and Substrates of Cytochrome P450 2C19 (AID 899); details: recombinant CYP2C19, luciferin-H EGE luminescence; series mostly up to 57.1 µM; note: potency is the fitted concentration of half-maximal effect; nearly all actives have a fitted effect of over 60% in size
Outline: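 NADPH-dependent conversion of Luciferin-H EGE (10uM, at KM) by 5nM enzyme in 50mM KPO4, 60 min at 37C following 10 min compound preincubation. Stopped with luciferin detection buffer; luminescence read after 20 min.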

[15] = qHTS Assay for Identification of Small Molecule Agonists for Hypoxia Response Element Signaling Pathway (AID 914; active = well fitted activation curve with a large enough effect in the signal ratio, with a control signal flat, not every such curve was filed as active; the % refers to the signal ratio; note: % of control where 0% means no effect); details: ME-180 (cervical carcinoma) HRE-bla reporter, beta-lactamase ratio, CoCl2, 17 h; activation: stronger effect = higher value
Outline: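 In Opti-MEM containing 0.5% dialyzed FBS and 10 mM HEPES, ME-180 HRE-bla cells received a compound titration and EC50 CoCl2. They were incubated 17 hours, then CCF4-loaded 2.5 hours at room temperature before ratio reading.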

[16] = biological target: Cytochrome P450 3A4 (Homo sapiens) (UniProt P08684); test: qHTS Assay for Inhibitors and Substrates of Cytochrome P450 3A4 (AID 884); details: recombinant CYP3A4, Luciferin-PPXE luminescence; series mostly up to 57.1 µM; note: potency is the fitted concentration of half-maximal effect; nearly all actives have a fitted effect of over 50% in size
Outline: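 Luminescent readout of luciferin produced by CYP3A4 (20 nM) dealkylation of Luciferin-PPXE, 25 uM (its KM). NADPH-driven reaction ran 60 min at RT after 10 min compound preincubation; data scaled to 57 uM ketoconazole as 100% inhibition.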

Cytochrome P450 1A2 (Homo sapiens), sequence (P05177 whole entry, looked up): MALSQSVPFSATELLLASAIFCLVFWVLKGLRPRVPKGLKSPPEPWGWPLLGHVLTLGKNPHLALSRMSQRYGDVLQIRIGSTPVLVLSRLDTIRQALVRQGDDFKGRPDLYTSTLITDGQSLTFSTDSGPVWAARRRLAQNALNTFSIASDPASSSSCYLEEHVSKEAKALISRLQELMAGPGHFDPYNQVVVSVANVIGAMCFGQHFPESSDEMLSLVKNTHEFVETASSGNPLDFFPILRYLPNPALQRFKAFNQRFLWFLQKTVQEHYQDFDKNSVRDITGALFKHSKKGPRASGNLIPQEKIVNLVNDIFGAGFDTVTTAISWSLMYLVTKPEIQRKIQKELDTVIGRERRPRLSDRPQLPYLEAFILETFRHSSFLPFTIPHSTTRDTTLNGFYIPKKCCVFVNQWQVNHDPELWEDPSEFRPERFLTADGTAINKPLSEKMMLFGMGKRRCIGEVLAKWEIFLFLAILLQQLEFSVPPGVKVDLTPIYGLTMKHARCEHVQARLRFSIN
Lysosomal acid glucosylceramidase (Homo sapiens), sequence (P04062 whole entry, looked up): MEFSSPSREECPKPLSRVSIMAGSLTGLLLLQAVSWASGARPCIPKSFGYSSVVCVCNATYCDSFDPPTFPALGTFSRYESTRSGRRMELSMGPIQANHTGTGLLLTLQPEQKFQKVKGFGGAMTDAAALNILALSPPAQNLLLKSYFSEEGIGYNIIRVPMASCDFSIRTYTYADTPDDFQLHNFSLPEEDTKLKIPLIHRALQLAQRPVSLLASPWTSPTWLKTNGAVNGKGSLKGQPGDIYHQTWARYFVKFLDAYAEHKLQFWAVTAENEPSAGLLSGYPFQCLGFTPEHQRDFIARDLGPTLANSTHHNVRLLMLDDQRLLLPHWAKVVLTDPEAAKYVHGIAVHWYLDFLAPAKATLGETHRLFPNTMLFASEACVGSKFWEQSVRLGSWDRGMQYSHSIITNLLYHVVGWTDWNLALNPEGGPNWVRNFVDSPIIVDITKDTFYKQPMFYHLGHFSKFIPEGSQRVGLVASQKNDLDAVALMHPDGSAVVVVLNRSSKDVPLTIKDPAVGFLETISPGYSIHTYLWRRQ
Glucocorticoid receptor (Homo sapiens), sequence (P04150 whole entry, looked up, the tested form may be a part): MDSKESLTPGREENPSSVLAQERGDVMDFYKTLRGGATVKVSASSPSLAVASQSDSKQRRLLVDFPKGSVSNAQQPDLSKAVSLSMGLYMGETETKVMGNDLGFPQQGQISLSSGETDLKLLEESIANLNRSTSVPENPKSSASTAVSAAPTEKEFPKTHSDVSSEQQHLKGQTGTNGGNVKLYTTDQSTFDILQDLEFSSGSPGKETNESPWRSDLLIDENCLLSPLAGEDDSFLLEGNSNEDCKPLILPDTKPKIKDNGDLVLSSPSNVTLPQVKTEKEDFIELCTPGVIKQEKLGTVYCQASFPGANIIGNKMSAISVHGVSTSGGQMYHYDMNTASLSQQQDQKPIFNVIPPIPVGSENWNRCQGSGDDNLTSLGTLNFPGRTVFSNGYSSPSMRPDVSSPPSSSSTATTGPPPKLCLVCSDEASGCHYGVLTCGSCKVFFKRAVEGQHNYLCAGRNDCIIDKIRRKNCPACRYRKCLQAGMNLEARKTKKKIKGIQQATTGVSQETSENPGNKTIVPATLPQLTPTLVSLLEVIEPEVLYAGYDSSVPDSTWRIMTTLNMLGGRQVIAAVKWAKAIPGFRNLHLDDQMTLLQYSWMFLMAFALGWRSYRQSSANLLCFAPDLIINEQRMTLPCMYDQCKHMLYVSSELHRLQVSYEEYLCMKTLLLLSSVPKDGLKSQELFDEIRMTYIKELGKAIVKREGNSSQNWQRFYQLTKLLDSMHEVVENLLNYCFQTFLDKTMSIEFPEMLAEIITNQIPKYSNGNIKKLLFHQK
Ubiquitin carboxyl-terminal hydrolase 1 (Homo sapiens), sequence (O94782 whole entry, looked up): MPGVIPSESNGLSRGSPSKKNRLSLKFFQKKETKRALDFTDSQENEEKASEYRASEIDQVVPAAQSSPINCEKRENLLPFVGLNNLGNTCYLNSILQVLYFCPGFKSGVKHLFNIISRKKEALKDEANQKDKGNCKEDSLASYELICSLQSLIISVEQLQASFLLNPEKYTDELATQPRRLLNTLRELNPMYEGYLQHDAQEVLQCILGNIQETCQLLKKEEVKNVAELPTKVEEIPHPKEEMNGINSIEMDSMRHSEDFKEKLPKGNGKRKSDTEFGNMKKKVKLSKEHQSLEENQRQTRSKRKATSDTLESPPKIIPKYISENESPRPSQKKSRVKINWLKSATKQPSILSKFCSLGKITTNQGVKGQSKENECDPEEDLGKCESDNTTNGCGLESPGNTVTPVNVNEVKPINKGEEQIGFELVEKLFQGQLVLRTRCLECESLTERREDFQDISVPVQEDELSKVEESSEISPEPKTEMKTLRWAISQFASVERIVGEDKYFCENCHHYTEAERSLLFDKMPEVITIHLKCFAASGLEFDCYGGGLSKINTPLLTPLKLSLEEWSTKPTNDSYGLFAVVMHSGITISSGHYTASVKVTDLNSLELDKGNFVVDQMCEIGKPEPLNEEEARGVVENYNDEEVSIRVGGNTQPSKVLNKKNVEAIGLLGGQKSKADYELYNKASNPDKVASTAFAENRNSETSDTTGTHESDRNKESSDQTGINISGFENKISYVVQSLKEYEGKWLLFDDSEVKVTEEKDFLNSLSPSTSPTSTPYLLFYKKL
Cytochrome P450 2C19 (Homo sapiens), sequence (P33261 whole entry, looked up): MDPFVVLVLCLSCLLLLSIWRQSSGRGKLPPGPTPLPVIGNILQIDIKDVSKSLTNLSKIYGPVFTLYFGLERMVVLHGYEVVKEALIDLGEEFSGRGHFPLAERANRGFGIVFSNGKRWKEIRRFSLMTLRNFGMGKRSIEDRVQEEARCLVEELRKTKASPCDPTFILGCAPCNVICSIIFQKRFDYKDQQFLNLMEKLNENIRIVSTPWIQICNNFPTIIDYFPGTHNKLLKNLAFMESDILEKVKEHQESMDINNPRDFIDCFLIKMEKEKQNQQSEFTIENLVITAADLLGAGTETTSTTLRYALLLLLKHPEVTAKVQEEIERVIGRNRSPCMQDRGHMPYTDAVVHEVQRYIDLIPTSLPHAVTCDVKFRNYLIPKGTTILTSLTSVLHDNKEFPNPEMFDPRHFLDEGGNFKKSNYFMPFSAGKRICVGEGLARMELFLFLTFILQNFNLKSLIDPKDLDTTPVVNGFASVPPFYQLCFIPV
3',5'-cyclic-AMP phosphodiesterase 4B (Homo sapiens), sequence (Q07343 whole entry, looked up): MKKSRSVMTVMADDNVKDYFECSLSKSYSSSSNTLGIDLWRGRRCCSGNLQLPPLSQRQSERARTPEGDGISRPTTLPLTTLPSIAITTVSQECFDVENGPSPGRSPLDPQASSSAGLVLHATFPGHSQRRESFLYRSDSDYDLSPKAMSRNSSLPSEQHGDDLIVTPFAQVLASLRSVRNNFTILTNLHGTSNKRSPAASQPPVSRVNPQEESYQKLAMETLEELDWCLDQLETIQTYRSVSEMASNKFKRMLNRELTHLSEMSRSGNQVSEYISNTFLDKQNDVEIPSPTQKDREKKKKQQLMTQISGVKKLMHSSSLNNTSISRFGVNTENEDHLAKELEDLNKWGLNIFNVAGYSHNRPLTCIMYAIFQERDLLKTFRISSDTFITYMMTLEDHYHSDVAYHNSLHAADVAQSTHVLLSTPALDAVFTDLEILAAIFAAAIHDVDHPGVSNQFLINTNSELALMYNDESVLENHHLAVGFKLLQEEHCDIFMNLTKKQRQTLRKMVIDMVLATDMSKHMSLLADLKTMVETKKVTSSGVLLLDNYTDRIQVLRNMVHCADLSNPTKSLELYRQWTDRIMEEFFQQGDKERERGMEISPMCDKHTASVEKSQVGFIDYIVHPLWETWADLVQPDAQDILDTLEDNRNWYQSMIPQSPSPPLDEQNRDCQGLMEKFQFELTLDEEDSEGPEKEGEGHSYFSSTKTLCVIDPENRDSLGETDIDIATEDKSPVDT
Cytochrome P450 3A4 (Homo sapiens), sequence (P08684 whole entry, looked up): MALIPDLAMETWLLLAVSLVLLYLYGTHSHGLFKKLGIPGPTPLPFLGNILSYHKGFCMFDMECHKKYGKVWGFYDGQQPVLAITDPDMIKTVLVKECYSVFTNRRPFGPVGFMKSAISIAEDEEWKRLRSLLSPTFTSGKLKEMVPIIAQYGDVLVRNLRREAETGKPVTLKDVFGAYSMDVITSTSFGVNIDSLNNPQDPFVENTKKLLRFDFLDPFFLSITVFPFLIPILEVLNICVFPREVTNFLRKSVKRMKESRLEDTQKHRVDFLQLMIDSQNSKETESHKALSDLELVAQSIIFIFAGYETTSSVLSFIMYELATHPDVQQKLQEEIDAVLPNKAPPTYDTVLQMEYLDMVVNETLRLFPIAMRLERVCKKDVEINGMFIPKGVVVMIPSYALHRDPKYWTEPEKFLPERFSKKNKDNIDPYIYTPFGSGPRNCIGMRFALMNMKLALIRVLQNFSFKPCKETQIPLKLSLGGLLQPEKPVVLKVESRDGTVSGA
Dual specificity protein kinase CLK4 (Homo sapiens), sequence (Q9HAZ1 whole entry, looked up): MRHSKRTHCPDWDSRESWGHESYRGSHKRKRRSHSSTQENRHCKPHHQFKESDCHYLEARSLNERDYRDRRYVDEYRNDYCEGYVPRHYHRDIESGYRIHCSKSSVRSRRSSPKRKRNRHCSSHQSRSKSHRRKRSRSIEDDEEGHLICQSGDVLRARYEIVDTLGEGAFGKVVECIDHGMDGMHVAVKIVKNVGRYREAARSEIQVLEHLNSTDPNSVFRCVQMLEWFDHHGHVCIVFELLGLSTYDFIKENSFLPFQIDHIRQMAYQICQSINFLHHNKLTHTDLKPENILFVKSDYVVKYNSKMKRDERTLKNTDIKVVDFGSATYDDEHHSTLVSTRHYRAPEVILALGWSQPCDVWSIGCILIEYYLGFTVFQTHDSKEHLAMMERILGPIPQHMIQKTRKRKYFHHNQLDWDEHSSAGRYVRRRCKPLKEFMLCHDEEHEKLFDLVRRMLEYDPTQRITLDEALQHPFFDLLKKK

Row | SMILES | Potency [1] | activity change, negative = inhibition [2] | Potency [3] | activity change, negative = inhibition [4] | Potency [5] | Potency [6] | Potency [7] | Potency [8] | outcome [9] | activity, negative = inhibition [10] | Potency [11] | Potency [12] | Potency [13] | Potency [14] | activation [15] | Potency [16]
1 | CCNc1ncc2nc(-c3cccs3)c(=O)n(-c3ccccc3)c2n1 | > 11.4 µM | -0.879% | 1.58 µM (active) | -3.13% | > 9.22 µM | > 46 µM | inactive | inactive | inactive | – | – | – | – | – | – | –
2 | COc1ccc(CNc2ncncc2-c2ccoc2)c(OC)c1 | > 11.4 µM | -9.49% | – | 5.94% | > 46 µM | > 46 µM | inactive | 14.1 µM (active) | inactive | -9.38% | inactive | inactive | – | – | – | –
3 | Cc1nc2cnc(N(C)C)nc2n(CCc2ccccc2)c1=O | > 11.4 µM | -5.39% | 1.26 µM (active) | -14.5% | > 9.22 µM | > 46 µM | inactive | inactive | inactive | – | – | inactive | inactive | 0.631 µM (active) | -12% | –
4 | COc1ccc2[nH]cc(CCNc3cc(-c4c(C)noc4C)ncn3)c2c1 | > 11.4 µM | 8.05% | – | 0.421% | – | > 46 µM | inactive | inactive | inactive | -0.948% | inactive | inactive | – | – | – | –
5 | Cc1cnc(CNc2nc(-c3ccccc3Cl)nc3ccccc23)cn1 | > 11.4 µM | – | 6.31 µM (active) | 9.67% | > 46 µM | > 46 µM | inactive | inactive | inactive | -10.8% | inactive | inactive | inactive | – | – | –
6 | c1ccc(CNc2nc(-c3ccoc3)nc3ccccc23)cc1 | > 2.29 µM | -9.34% | 0.631 µM (active) | -7.24% | > 46 µM | > 46 µM | inactive | inactive | inactive | 12.7% | – | inactive | inactive | – | – | –
7 | Clc1ccccc1-c1nccc(NCCN2CCOCC2)n1 | > 11.4 µM | 4.13% | 2 µM (active) | 3.47% | > 46 µM | > 46 µM | inactive | inactive | inactive | 5.58% | – | inactive | inactive | 5.01 µM (active) | – | –
8 | COCCn1c(=O)c(-c2cccc(F)c2)nc2cncnc21 | > 11.4 µM | -16% | 2 µM (active) | -5.24% | > 9.22 µM | > 46 µM | inactive | inactive | inactive | -1.12% | – | inactive | inactive | – | – | –
9 | COc1ccc(-c2nc3cnc(N4CCOCC4)nc3n(Cc3cccs3)c2=O)cc1 | > 11.4 µM | 12.3% | 2.51 µM (active) | -2.31% | > 9.22 µM | > 46 µM | inactive | inactive | inactive | – | 1.58 µM (active) | inactive | – | – | – | –
10 | c1csc(CNc2nc(-c3ccc4c(c3)OCO4)nc3ccccc23)c1 | > 11.4 µM | 0.483% | 0.794 µM (active) | – | > 46 µM | > 46 µM | inactive | inactive | inactive | -13.1% | – | – | inactive | 3.16 µM (active) | – | –
11 | Cc1noc(C)c1-c1nccc(Nc2ccc(F)cc2)n1 | > 11.4 µM | -22.4% | 0.398 µM (active) | -10.5% | > 46 µM | > 46 µM | – | inactive | inactive | 1.44% | inactive | – | inactive | 3.98 µM (active) | 21.5% | –
12 | CN(Cc1ccco1)c1ccnc(-c2ccccc2C(F)(F)F)n1 | > 11.4 µM | 2.94% | 2.51 µM (active) | -8.64% | – | > 46 µM | inactive | inactive | inactive | -4.79% | inactive | – | – | 7.94 µM (active) | – | –
13 | CN(C)c1ccc(-c2cncnc2NCc2cccnc2)cc1 | > 11.4 µM | -12.4% | 1 µM (active) | 8.27% | – | > 46 µM | inactive | inactive | inactive | -10% | inactive | inactive | inactive | 0.0316 µM (active) | 1.46% | 631 nM (active)
14 | N#Cc1cccc(-c2cncnc2NCCc2cnc[nH]2)c1 | > 11.4 µM | -12% | – | 4.36% | > 46 µM | > 46 µM | inactive | inactive | inactive | -1.18% | inactive | inactive | – | – | – | –
